Bioassay records (PubChem BioAssay)
Only some compounds are listed: those with a hit (about 4.8% of all), similar ones and a draw of the others.
hcDAF12 agonist: H. contortus DAF-12 activation, primary screen; activation, % at 6.8 µM; 370,000 tested, 1.4% active; HEK293 hcDAF-12 lit1-tk-luc reporter, luminescence; 0% DMSO, 100% Δ7-dafachronic acid;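 active means activation above the mean of all tested compounds plus 3 SD, cut at about 5.5% in these data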;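 further: 100% = response to 3 µM Δ7-dafachronic acid high control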
DAX1 inh-1: inhibitors of DAX1 repression of SF-1 activated StAR promoter; 370,000 tested, 1.1% active; inhibition, % at 6.8 µM; HEK293T StAR-luciferase reporter, SF-1/DAX-1 repression relief; AID 652010;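 active means inhibition above the mean over all tested compounds plus 3 SD, cut at about 3.6% in these data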;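 further: 0% = DAX-1 cells with DMSO and 100% = cells lacking DAX-1 with DMSO; higher inhibition means more luminescence from relief of DAX-1 repression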
hgDAF12 agonist: activates the H. glycines DAF-12 receptor ligand-binding domain. HEK293 GAL4-hgDAF12 UAS-luciferase reporter, agonist luminescence; normalized to butyrate control. activation, % at 6.8 µM. 370,000 tested, 1.8% active;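 active means activation above a cutoff set at the mean of all screened compounds plus 3 SD, cut at about 10% in these data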;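 further: 0% = DMSO wells and 100% = sodium butyrate wells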
ssDAF12 agonist: activates DAF-12 receptor from parasite S. stercoralis | activation, % at 6.8 µM | HEK293 ssDAF-12/GRIP1 lit1-tk-luc reporter, luminescence; % of 3 µM dafachronic acid response | AID 652126 | 370,000 tested, 1% active;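 active means activation above the mean over all tested compounds plus 3 SD, cut at about 0.9% in these data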;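 further: 0% = DMSO-only wells and 100% = 3 µM delta7-dafachronic acid wells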
SMARCA2 activ: activators of SMARCA2 function; 370,000 tested, 1% active; MG213 cells, MMTV-luciferase reporter, dexamethasone, overnight; AID 652017; activation, % at 9.1 µM; in the data active means activation above about 7.8%;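 further: 0% = vehicle wells and 100% = reference activator wells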
DAX1 inh-2: inhibitors of human orphan nuclear receptor DAX1 (NR0B1). P51843. HEK293 Gal4-DAX1 luciferase reporter, luminescence. inhibition, % at 6.75 µM. 340,000 tested, 0.99% active. AID 504766;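 active means inhibition above the mean over all tested compounds plus 3 SD, cut at about 4.2% in these data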;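 further: 0% = DAX1-transfected cells with DMSO and 100% = empty-vector control cells with DMSO; inhibition shows as a rise in luminescence from relieved DAX1 repression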
LXR ag: LXR-beta agonism as hcDAF-12 counter-screen | AID 743027 | shares compounds with hcDAF12 agonist | 3,400 tested, under 10 active | HEK293 Gal4-LXR tk-luc reporter, luminescence, 24 h; normalized: DMSO 0%, positive control 100% | activation, % at 6.8 µM;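 active means mean percent activation of the reporter above a cutoff set as the average over tested compounds plus their standard deviation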
Target sequence (P55055 whole entry, looked up, the tested form may be a part): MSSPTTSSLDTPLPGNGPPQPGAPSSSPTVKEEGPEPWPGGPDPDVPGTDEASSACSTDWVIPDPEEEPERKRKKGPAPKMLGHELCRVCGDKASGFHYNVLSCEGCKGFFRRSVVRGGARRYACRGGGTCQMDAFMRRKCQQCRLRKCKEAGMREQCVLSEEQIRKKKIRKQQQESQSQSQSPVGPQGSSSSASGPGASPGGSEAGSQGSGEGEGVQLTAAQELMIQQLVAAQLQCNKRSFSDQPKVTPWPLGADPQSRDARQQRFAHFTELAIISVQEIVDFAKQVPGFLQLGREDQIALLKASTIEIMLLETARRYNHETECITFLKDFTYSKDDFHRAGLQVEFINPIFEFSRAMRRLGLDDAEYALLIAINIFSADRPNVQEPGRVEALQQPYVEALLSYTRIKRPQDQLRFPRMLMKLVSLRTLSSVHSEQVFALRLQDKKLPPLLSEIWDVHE
hcDAF12 conf: confirmation of H. contortus DAF-12 agonists; shares compounds with hcDAF12 agonist; activation, % at 6.8 µM; 3,400 tested, 61% active; AID 743032; HEK293 hcDAF-12 lit1-tk-luc reporter, luminescence; % of Δ7-dafachronic acid response;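 active means mean activation across triplicate tests above the threshold derived from the earlier primary screen, cut at about 5.5% in these data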;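 further: 0% = DMSO only wells and 100% = 3 µM Δ7-dafachronic acid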
* marks the source's active call; other numbers are inactive results; nt = not tested or not shown.

SMILES | hcDAF12 agonist | DAX1 inh-1 | hgDAF12 agonist | ssDAF12 agonist | SMARCA2 activ | DAX1 inh-2 | LXR ag | hcDAF12 conf
COC(=O)[C@H](CC(C)C)N1Cc2nnn(CC3CCCCC3)c2-c2ccccc2S1(=O)=O | -2.6 | -0.4 | 1.1 | -1.6 | -4.4 | nt | nt | nt
Clc1ccc2oc(-c3ccccn3)nc2c1 | 7.6* | 2.0 | 10.2 | 1.8* | 5.8 | 2.0 | 1.2 | 9.0*
N#CC1=C(O)CCCn2c1nc1ccccc1c2=O | -0.4 | 0.6 | -0.8 | -0.9 | -2.8 | -0.1 | nt | nt
N/C(=N\OC(=O)c1ccccc1Cl)c1ccc(Cl)cc1 | 9.1* | 1.6 | 9.1 | 1.5* | 7.7 | 1.9 | 1.4 | 14.7*
O=C(N[C@H](C(=O)N1CCC[C@H]1C(=O)NCc1ccccc1)C1CCCCC1)c1ccccc1 | 1.2 | -0.3 | 4.5 | -0.8 | -0.4 | nt | nt | nt
O=C(N/N=C/c1ccsc1)c1ccc2c(c1)OCO2 | 0.8 | 0.8 | 6.7 | 0.0 | 0.8 | 1.7 | nt | nt
CCCCn1nnnc1NCc1ccc(OC)c(OC)c1 | 8.5* | -0.7 | 0.4 | -1.7 | -1.1 | -1.9 | -0.2 | 1.2
COc1cc(C=C2C(=O)OC(C)(C)OC2=O)ccc1OCC(=O)Nc1ccccc1 | 7.1* | 1.0 | 7.7 | -0.3 | -0.1 | 2.0 | 0.1 | 2.6
COc1ccc(C(=O)Nc2ccc(NC(=O)c3ccco3)cc2)cc1 | -3.8 | -0.3 | -2.3 | -1.4 | 2.5 | 0.5 | nt | nt
CCOC(=O)CSc1nc(CC)nc2ccccc12 | 0.3 | 0.1 | 0.8 | -1.5 | 2.4 | 0.0 | nt | nt
COC(=O)[C@]12C[C@H](CC(=O)NCc3ccc(C)o3)C(=O)N(CCc3ccc(OC)c(OC)c3)C1=C[C@H](C1CCCC1)O[C@@H]2C | 0.8 | -0.2 | 1.9 | -1.1 | 3.6 | nt | nt | nt
CCCn1c2ccc(C)cc2c2nnc(SCCN3CCCCC3)nc21 | 9.3* | 0.7 | 0.1 | 0.5 | 4.2 | 0.2 | -0.1 | 4.7
N#C/C(=C\c1cn(-c2ccccc2)nc1-c1cc2ccccc2o1)c1nc2ccccc2[nH]1 | 6.6* | 1.2 | 6.5 | -0.3 | 1.8 | 1.5 | -0.1 | 0.6
COc1ccc(CNCc2cc3c(cc2[N+](=O)[O-])OCO3)cc1 | 9.4* | 1.0 | 2.6 | 0.7 | -1.8 | 0.2 | -0.2 | 0.5
CN(c1cccnc1)c1ccc(NC(=O)Cc2c[nH]c3ccccc23)cc1-c1ccc(F)c(F)c1 | 3.5 | -1.2 | -1.8 | 0.8 | -3.3 | nt | nt | nt
CCCCN(C(=O)c1ccc(N(C)S(=O)(=O)c2ccc(C)cc2)cc1)c1c(N)n(CCC)c(=O)[nH]c1=O | 0.0 | 0.9 | -0.2 | -1.0 | -1.9 | 0.8 | nt | nt
CCOc1cccc(NC(=O)/C(C#N)=C\c2cn(CC(=O)O)c3ccccc23)c1 | 6.7* | 0.0 | -1.2 | 0.1 | 5.4 | -1.0 | -0.2 | 3.6
CCCCOCCCNC(=O)C[C@H]1C[C@@]2(C(=O)OC)C(=C[C@H](COCc3ccccc3)O[C@@H]2C)N(CCC2=CCCCC2)C1=O | 1.0 | 0.6 | -2.5 | -0.9 | -6.2 | nt | nt | nt
Cn1c(COc2ccc(Cl)cc2)nnc1SCC(=O)NC1CC1 | -0.1 | 0.0 | 0.2 | -1.6 | 0.1 | 0.4 | nt | nt
O=C(c1ccc(-c2ccc([N+](=O)[O-])cc2)o1)N1CCCCC1 | 8.4* | 2.0 | 17.3* | -0.7 | 5.9 | 3.6 | 0.9 | 4.8
O=S(=O)([N-]c1nc2ccccc2nc1-[n+]1ccc(-c2ccncc2)cc1)c1ccccc1 | 6.9* | 1.6 | 10.1 | 0.5 | 6.8 | 2.3 | 0.3 | 3.2
COC(=O)[C@]12C[C@H](CC(=O)NCCC(C)C)C(=O)N(Cc3ccccc3)C1=C[C@H](C(C)(C)C)O[C@@H]2C | 1.6 | -1.4 | -1.3 | -0.8 | -3.8 | nt | nt | nt
O=C(NCc1ccco1)c1ccccc1-c1ccccc1 | -2.1 | -0.6 | -0.2 | -1.3 | 0.0 | -0.3 | nt | nt
COc1ccc(C(=O)N(C)[C@H]2C[C@H]3c4[nH]c5cccc(-c6ccccc6)c5c4CCN3C[C@H]2[C@H](C)O)cc1 | -1.0 | -0.9 | 0.4 | -0.7 | -6.0 | nt | nt | nt
